Here are results for 10 compounds from PubChem BioAssay (NCI).

Assay [1] can be described thus: NCI Yeast Anticancer Drug Screen. Data for the rad50 strain (AID 155).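 Note: 0% = growth of vehicle-only cultures of the same strain.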 The settings on record: S. cerevisiae rad50 strain growth inhibition, active compounds read high. The procedure, abridged: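 Inhibition values express reduced yeast growth in compound-treated cultures relative to vehicle-treated controls.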
Assay [2] in a line: NCI Yeast Anticancer Drug Screen. Data for the mec2-1 strain (AID 157). The settings on record: S. cerevisiae mec2-1 strain, active compounds read high. The procedure, abridged:
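mec2-1 yeast strain, carrying an alteration in DNA damage repair or cell cycle control, was exposed to compounds; growth inhibition was measured relative to vehicle-treated controls.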

A short description of assay [3]: NCI Yeast Anticancer Drug Screen. Data for the sgs1 mgt1 strain (AID 161).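 Note: 0% = growth of cultures given vehicle only.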 The settings on record: S. cerevisiae sgs1 mgt1 strain, active compounds read high. The procedure, abridged:
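Growth of a repair-deficient yeast mutant was monitored after compound treatment and expressed as inhibition relative to vehicle-treated cultures.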

Assay [4] in a line: NCI Yeast Anticancer Drug Screen. Data for the cln2 rad14 strain (AID 165).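 Note: 0% = growth equal to vehicle treated cultures.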 The settings on record: S. cerevisiae cln2 rad14 strain, active compounds read high. The procedure, abridged:
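Yeast carrying cln2 and rad14 alterations (cell cycle control and DNA damage repair) were exposed to compounds. Growth inhibition was measured against vehicle-treated controls.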

A short description of assay [5]: NCI Yeast Anticancer Drug Screen. Data for the bub3 strain (AID 167). The settings on record: S. cerevisiae bub3 mutant strain, active compounds read high. In a few lines:
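Steps: expose the mutant yeast strain to compound; grow alongside vehicle-treated cultures; measure growth; express inhibition against the vehicle cultures.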

Assay [6] is described as follows: NCI Yeast Anticancer Drug Screen. Data for the mlh1 rad18 strain (AID 175). The settings on record: S. cerevisiae mlh1 rad18 strain growth inhibition, active compounds read high. In a few lines: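 Growth inhibition of the yeast strain was measured after compound exposure and expressed relative to vehicle-treated controls. The strain carries defined defects in DNA damage repair.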

The mark [7] stands for this setting: at 5.0 µM (retest, dose inferred, filed as 0.5).
The mark [8] stands for this setting: at 50.0 µM (retest, dose inferred, filed as 5.0).

The panel holds about 79,000 compounds, 15% with a hit somewhere; the sample as a whole holds those more often. Values without a mark were called inactive. Calls of active or inactive are those of the source. Cut-off read from the data, not from the text of the source: active = growth inhibition above about 70%; inactive = the rest.

For the compound `CC(C)COC(=O)c1ccc(NC(=O)CCl)cc1`, the growth inhibition is 0% in assay [1] (setting [7]); 93% (active) in assay [1] (setting [8]); 62.1% in assay [1] (at 50.0 µM); -1% in assay [2] (setting [7]); 94% (active) in assay [2] (setting [8]); 29.9% in assay [2] (at 50.0 µM). Further, the growth inhibition in assay [3] (setting [7]) was 2%; in assay [3] (setting [8]), 95% (active); in assay [3] (at 50.0 µM), 62.3%; in assay [4] (setting [7]) it was -7%; in assay [4] (setting [8]) it was 95% (active); in assay [4] (at 50.0 µM), 16.1%. Besides, the growth inhibition was 0% in assay [5] (setting [7]); 93% (active) in assay [5] (setting [8]); 10% in assay [5] (at 50.0 µM); 3% in assay [6] (setting [7]); 92% (active) in assay [6] (setting [8]); 67.8% in assay [6] (at 50.0 µM).
Turning to `Cc1ccc2sc3ccc(N)cc3c(=O)c2c1`, the growth inhibition was 27% in assay [1] (setting [7]); 84% (active) in assay [1] (setting [8]); 62.6% in assay [1] (at 50.0 µM); 24% in assay [2] (setting [7]); 74% (active) in assay [2] (setting [8]); 31.6% in assay [2] (at 50.0 µM). Moreover, the growth inhibition in assay [3] (setting [7]) is 26%; in assay [3] (setting [8]), 89% (active); in assay [3] (at 50.0 µM), 60.6%; in assay [4] (setting [7]), 26%; in assay [4] (setting [8]), 58%; in assay [4] (at 50.0 µM) it was 43.7%. In addition, the growth inhibition in assay [5] (setting [7]) is 25%; in assay [5] (setting [8]), 95% (active); in assay [5] (at 50.0 µM), 66.2%; in assay [6] (setting [7]) it was 27%; in assay [6] (setting [8]), 92% (active); in assay [6] (at 50.0 µM), 81.8% (active).
Consider `Cc1ccc(S(=O)(=O)Nc2ccccc2SSc2ccccc2NS(=O)(=O)c2ccc(C)cc2)cc1`, for which the growth inhibition in assay [1] (setting [7]) is 46%; in assay [1] (setting [8]), 69%; in assay [1] (at 50.0 µM), 57.5%; in assay [2] (setting [7]), 38%; in assay [2] (setting [8]), 81% (active); in assay [2] (at 50.0 µM), 63.8%. Further, the growth inhibition was 59% in assay [3] (setting [7]); 76% (active) in assay [3] (setting [8]); 60.6% in assay [3] (at 50.0 µM); 44% in assay [4] (setting [7]); 82% (active) in assay [4] (setting [8]); 68.9% in assay [4] (at 50.0 µM). Besides, the growth inhibition in assay [5] (setting [7]) was 53%; in assay [5] (setting [8]), 74% (active); in assay [5] (at 50.0 µM) it was 60.4%; in assay [6] (setting [7]) it was 63%; in assay [6] (setting [8]), 77% (active); in assay [6] (at 50.0 µM), 60.5%.
As for `CCCCCCCC/C=C\CCCCCCCC(=O)NCC[N+](C)(C)C`, the growth inhibition is 48% in assay [1] (setting [7]); 99% (active) in assay [1] (setting [8]); 99.2% (active) in assay [1] (at 50.0 µM); 17% in assay [2] (setting [7]); 100% (active) in assay [2] (setting [8]); 99.7% (active) in assay [2] (at 50.0 µM). Moreover, the growth inhibition is 53% in assay [3] (setting [7]); 99% (active) in assay [3] (setting [8]); 99.7% (active) in assay [3] (at 50.0 µM); 10% in assay [4] (setting [7]); 99% (active) in assay [4] (setting [8]); 97.4% (active) in assay [4] (at 50.0 µM). Moreover, the growth inhibition in assay [5] (setting [7]) was 83% (active); in assay [5] (setting [8]), 100% (active); in assay [5] (at 50.0 µM), 99.3% (active); in assay [6] (setting [7]), 10%; in assay [6] (setting [8]), 99% (active); in assay [6] (at 50.0 µM), 99.5% (active).
For the compound `COC(C(=O)C1=C2Oc3c4c(cc(O)c3C(=O)C2C2=C(CCCC2)C1=O)OC(C)(C)C=C4)C(C)CCC=C(C)C` (stereo not given), the growth inhibition in assay [1] (setting [7]) is 6%; in assay [1] (setting [8]), 90% (active); in assay [1] (at 50.0 µM), 74.2% (active); in assay [2] (setting [7]), -1%; in assay [2] (setting [8]), 90% (active); in assay [2] (at 50.0 µM), 79% (active). For the same compound, the growth inhibition in assay [3] (setting [7]) is 3%; in assay [3] (setting [8]), 90% (active); in assay [3] (at 50.0 µM), 78.5% (active); in assay [4] (setting [7]), -5%; in assay [4] (setting [8]), 90% (active); in assay [4] (at 50.0 µM), 80.9% (active). The growth inhibition is 4% in assay [5] (setting [7]); 92% (active) in assay [5] (setting [8]); 78% (active) in assay [5] (at 50.0 µM); 4% in assay [6] (setting [7]); 92% (active) in assay [6] (setting [8]); 80.2% (active) in assay [6] (at 50.0 µM).
As for `Nc1ccc(Cl)c2c1C(=O)c1ccccc1C2=O`, the growth inhibition is 40% in assay [1] (setting [7]); 19% in assay [1] (setting [8]); 98.8% (active) in assay [1] (at 50.0 µM); 13% in assay [2] (setting [7]); 7% in assay [2] (setting [8]); 56.8% in assay [2] (at 50.0 µM). Moreover, the growth inhibition is 0% in assay [3] (setting [7]); 41% in assay [3] (setting [8]); 89.2% (active) in assay [3] (at 50.0 µM); -4% in assay [4] (setting [7]); 3% in assay [4] (setting [8]); 46.6% in assay [4] (at 50.0 µM). Also, the growth inhibition was 0% in assay [5] (setting [7]); 30% in assay [5] (setting [8]); 34.1% in assay [5] (at 50.0 µM); 13% in assay [6] (setting [7]); 12% in assay [6] (setting [8]); 89.3% (active) in assay [6] (at 50.0 µM).
For the compound `Clc1ccc(/C=N\Nc2ccccc2)c(Cl)c1`, the growth inhibition in assay [1] (setting [7]) was 4%; in assay [1] (setting [8]), 99% (active); in assay [1] (at 50.0 µM), 76.8% (active); in assay [2] (setting [7]), 1%; in assay [2] (setting [8]), 99% (active); in assay [2] (at 50.0 µM), 44.9%. Moreover, the growth inhibition in assay [3] (setting [7]) was -1%; in assay [3] (setting [8]), 98% (active); in assay [3] (at 50.0 µM) it was 30.1%; in assay [4] (setting [7]) it was 2%; in assay [4] (setting [8]), 86% (active); in assay [4] (at 50.0 µM) it was -6.9%. The growth inhibition in assay [5] (setting [7]) is -2%; in assay [5] (setting [8]) it was 99% (active); in assay [5] (at 50.0 µM) it was 31.7%; in assay [6] (setting [7]), 1%; in assay [6] (setting [8]), 99% (active); in assay [6] (at 50.0 µM), 66.4%.
Consider `O=C1C=C(Cl)C(=O)C(Cl)=C1Cl`, for which the growth inhibition is -14% in assay [1] (setting [7]); 99% (active) in assay [1] (setting [8]); 99.2% (active) in assay [1] (at 50.0 µM); 11% in assay [2] (setting [7]); 99% (active) in assay [2] (setting [8]); 99.3% (active) in assay [2] (at 50.0 µM). The growth inhibition was 12% in assay [3] (setting [7]); 99% (active) in assay [3] (setting [8]); 99.2% (active) in assay [3] (at 50.0 µM); -25% in assay [4] (setting [7]); 91% (active) in assay [4] (setting [8]); 98.7% (active) in assay [4] (at 50.0 µM). Further, the growth inhibition is 8% in assay [5] (setting [7]); 99% (active) in assay [5] (setting [8]); 99% (active) in assay [5] (at 50.0 µM); 3% in assay [6] (setting [7]); 99% (active) in assay [6] (setting [8]); 98.8% (active) in assay [6] (at 50.0 µM).
`Nc1ccc2c(c1)[nH]c(=O)c1c(Cl)cccc12`: the growth inhibition was -108% in assay [1] (setting [7]); 47% in assay [1] (setting [8]); 84.5% (active) in assay [1] (at 50.0 µM); -41% in assay [2] (setting [7]); -26% in assay [2] (setting [8]); 41% in assay [2] (at 50.0 µM). In addition, the growth inhibition in assay [3] (setting [7]) is -58%; in assay [3] (setting [8]), -33%; in assay [3] (at 50.0 µM) it was 21.4%; in assay [4] (setting [7]), -46%; in assay [4] (setting [8]) it was -39%; in assay [4] (at 50.0 µM), 48.5%. For the same compound, the growth inhibition in assay [5] (setting [7]) is -50%; in assay [5] (setting [8]), -42%; in assay [5] (at 50.0 µM), 4.8%; in assay [6] (setting [7]) it was -87%; in assay [6] (setting [8]), -45%; in assay [6] (at 50.0 µM), 55.5%.
As for `CC(C)(C)NCc1cc(Nc2ccnc3cc(Cl)ccc23)cc(-c2ccc(Cl)cc2)c1O`, the growth inhibition in assay [1] (setting [7]) is -6%; in assay [1] (setting [8]) it was 19%; in assay [1] (at 50.0 µM) it was 14.7%; in assay [2] (setting [7]), -4%; in assay [2] (setting [8]), 17%; in assay [2] (at 50.0 µM) it was -16.1%. For the same compound, the growth inhibition in assay [3] (setting [7]) was -5%; in assay [3] (setting [8]), -15%; in assay [3] (at 50.0 µM) it was -9.6%; in assay [4] (setting [7]), -2%; in assay [4] (setting [8]) it was 18%; in assay [4] (at 50.0 µM) it was 68.5%. For the same compound, the growth inhibition is 7% in assay [5] (setting [7]); -8% in assay [5] (setting [8]); 2.1% in assay [5] (at 50.0 µM); -1% in assay [6] (setting [7]); 22% in assay [6] (setting [8]); 20.5% in assay [6] (at 50.0 µM).
